proKLK7 act: activates the human kallikrein-7 zymogen; purified proKLK7, EDANS-DABCYL substrate fluorescence; 100% is mature enzyme control, 0% vehicle; activation, % at 7 µM; actives 0.9% (n = 370,000); AID 652039;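 active = activation above the mean of all tested compounds plus 3 SD, computed per campaign excluding outliers beyond control limits, cut at about 13% in these data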
FAS TE block: inhibitors of human fatty acid synthase thioesterase domain; inhibition, % at 15 µM; actives 0.67% (n = 360,000); recombinant FAS-TE, OMFH fluorogenic substrate, fluorescence endpoint; AID 602261;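 active = compounds whose normalised, plate-corrected inhibition of enzyme fluorescence in the single-dose primary screen is 50% or more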;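 also: 0% = DMSO with enzyme and 100% = substrate without enzyme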
Target sequence (P49327 whole entry, looked up, the tested form may be a part): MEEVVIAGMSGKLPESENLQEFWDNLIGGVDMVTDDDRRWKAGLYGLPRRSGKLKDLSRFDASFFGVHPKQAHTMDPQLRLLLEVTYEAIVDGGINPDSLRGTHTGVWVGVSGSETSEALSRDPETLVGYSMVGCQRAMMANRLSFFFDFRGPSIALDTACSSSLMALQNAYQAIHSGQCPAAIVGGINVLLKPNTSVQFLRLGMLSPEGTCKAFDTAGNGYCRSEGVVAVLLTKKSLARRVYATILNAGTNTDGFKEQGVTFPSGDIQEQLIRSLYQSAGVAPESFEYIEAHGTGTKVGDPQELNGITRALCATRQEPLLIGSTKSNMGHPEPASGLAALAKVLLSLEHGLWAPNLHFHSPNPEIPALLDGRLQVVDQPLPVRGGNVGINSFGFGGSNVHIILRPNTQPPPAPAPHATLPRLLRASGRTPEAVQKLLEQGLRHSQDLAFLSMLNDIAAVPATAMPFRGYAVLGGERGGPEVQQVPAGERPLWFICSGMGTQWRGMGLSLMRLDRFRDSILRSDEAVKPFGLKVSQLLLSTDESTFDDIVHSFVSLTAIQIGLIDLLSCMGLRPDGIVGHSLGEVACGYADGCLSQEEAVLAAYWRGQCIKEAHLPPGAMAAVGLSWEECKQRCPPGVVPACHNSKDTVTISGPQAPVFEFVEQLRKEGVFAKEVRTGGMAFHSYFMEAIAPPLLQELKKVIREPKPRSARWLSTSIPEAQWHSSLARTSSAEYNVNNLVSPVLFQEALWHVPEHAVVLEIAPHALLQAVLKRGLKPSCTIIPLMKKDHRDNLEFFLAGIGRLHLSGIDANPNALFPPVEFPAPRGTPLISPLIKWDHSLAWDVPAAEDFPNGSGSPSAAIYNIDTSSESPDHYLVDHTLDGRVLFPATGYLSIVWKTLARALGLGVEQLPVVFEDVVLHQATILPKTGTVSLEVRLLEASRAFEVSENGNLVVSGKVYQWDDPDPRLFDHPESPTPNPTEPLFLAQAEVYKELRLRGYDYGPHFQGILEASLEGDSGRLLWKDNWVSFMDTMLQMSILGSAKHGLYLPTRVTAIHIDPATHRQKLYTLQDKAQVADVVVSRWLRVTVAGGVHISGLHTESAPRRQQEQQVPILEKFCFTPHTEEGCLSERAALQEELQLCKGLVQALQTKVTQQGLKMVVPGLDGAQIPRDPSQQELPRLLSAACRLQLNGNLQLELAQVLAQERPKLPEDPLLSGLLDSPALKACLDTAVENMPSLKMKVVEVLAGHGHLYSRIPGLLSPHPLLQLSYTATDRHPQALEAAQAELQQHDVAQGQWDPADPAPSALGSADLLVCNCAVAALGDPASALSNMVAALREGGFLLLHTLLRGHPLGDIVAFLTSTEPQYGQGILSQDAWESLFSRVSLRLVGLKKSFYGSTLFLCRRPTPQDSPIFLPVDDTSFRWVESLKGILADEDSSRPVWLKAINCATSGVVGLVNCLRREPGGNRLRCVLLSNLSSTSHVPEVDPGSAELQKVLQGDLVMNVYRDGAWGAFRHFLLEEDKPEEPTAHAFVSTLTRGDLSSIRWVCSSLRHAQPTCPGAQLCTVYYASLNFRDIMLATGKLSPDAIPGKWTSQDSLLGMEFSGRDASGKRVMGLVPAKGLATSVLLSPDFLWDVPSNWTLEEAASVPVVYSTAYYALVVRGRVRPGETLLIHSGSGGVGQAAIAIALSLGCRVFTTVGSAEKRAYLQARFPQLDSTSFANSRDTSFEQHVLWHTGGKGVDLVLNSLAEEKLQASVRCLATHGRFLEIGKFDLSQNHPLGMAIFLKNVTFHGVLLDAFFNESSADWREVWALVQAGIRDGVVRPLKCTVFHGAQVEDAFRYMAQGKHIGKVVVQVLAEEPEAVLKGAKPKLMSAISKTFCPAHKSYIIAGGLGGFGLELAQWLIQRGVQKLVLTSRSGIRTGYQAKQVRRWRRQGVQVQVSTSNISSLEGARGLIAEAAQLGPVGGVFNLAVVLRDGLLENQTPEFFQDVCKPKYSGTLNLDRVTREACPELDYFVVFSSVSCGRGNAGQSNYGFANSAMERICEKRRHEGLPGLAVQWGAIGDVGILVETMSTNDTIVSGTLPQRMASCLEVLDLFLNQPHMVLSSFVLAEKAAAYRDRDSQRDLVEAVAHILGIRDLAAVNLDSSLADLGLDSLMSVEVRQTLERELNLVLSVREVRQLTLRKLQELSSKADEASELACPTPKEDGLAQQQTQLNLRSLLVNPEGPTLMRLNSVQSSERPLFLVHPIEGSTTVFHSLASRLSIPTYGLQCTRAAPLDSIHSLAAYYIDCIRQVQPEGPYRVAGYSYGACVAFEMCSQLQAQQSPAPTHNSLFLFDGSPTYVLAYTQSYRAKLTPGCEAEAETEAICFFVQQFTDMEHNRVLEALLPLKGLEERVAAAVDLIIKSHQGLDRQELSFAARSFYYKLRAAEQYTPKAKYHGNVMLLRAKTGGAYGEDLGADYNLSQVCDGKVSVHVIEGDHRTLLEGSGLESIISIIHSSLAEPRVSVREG
SMARCA2 act: increases SMARCA2 function in MMTV reporter cells | MG213 cells, MMTV-luciferase reporter, dexamethasone, overnight | activation, % at 9.1 µM | actives 1% (n = 370,000); in the data active = activation above about 7.8%;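 also: 0% = vehicle wells and 100% = reference activator wells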
GAA850 FXN act: increases GAA850 frataxin promoter reporter activity; HEK293 lucGAA850 FXN promoter luciferase reporter, 24 h; percent of 10 µM SAHA response; activation, % at 6 µM; actives 0.56% (n = 360,000); AID 540364;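 active = activation above the average of all compounds screened plus 3 SD, cutoff fixed separately per campaign, cut at about 7.5% in these data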;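 also: 0% = DMSO wells and 100% = 10 µM SAHA wells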
proKLK7 act conf: proKLK7 activation, confirmation; AID 686949; actives 68% (n = 3,200); shares compounds with proKLK7 act; activation, % at 7 µM; purified proKLK7, EDANS-DABCYL substrate fluorescence; scaled: vehicle 0, mature enzyme 100;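 active = activation, as change over the incubation, above the mean of all tested compounds plus 3 SD, cut at about 13% in these data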
EDANS interfere: fluorescence interference counter-screen for KLK7 activators | EDANS-DABCYL substrate fluorescence interference, no enzyme, 4 h; solvent 0%, active enzyme control 100% | activation, % at 7 µM | shares compounds with proKLK7 act | actives 80% (n = 3,200);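 active = activation above the all-compound mean plus 3 SD, ignoring values outside control-based bounds, cut at about 4.8% in these data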;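 also: value is the 4 h activation minus the activation read at time zero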
* hit, by the source's call; / = not tested or not shown. Compounds with a hit are over-represented: about 2.9% of the library has one in this group of screens.

SMILES	proKLK7 act	FAS TE block	SMARCA2 act	GAA850 FXN act	proKLK7 act conf	EDANS interfere
COc1cc(OC)c2c(C)cc(=O)oc2c1	32.4*	-9.1	0.9	1.1	37.7*	48.0*
C[C@]12CCC3C(CC[C@H]4CCCC[C@]34C)C1CC[C@@]2(O)CNCCO (some centres undefined)	-0.2	0.5	-0.3	1.1	/	/
CCN1CCN(Cc2nc3ccc([N+](=O)[O-])cc3c(=O)n2-c2ccc(OC)cc2OC)CC1	-0.2	-4.4	2.2	-0.2	/	/
CCOc1ccc(OCCN2CCCCC2)cc1	-0.2	-4.9	0.4	1.1	/	/
Cn1c(SCc2cccc(Br)c2)nnc1-c1ccccn1	-0.2	7.5	-2.3	-0.4	/	/
Fc1ccc(C2CC(c3ccco3)n3ncnc3N2)cc1 (centres undefined)	0.3	-5.0	0.0	1.0	/	/
COc1ccc(NC(=S)N2CCN(c3ncccn3)CC2)c(OC)c1	-0.3	-0.5	-2.4	-0.8	/	/
CC1CN(Cc2cc(=O)oc3cc(O)c(Cl)cc23)CC(C)O1 (centres undefined)	87.4*	-4.3	-2.8	-1.5	73.4*	69.5*
Cc1cc(=O)oc2cc(N3C(=O)CC(Cc4ccccc4)C3=O)ccc12 (centres undefined)	19.1*	11.0	2.5	0.5	25.0*	23.3*
Cc1ccc(N2C=Nc3ccc(C)c4nc(C)cc2c34)cc1	49.5*	0.4	2.8	3.8	-19.6	-21.3
O=[N+]([O-])c1cccc(COc2ccccc2CO)c1	0.0	8.2	2.3	/	/	/
CCOC(=O)N1CCC(N2C(=O)c3ccccc3C2Nc2ccc3c(C)cc(=O)oc3c2)CC1 (centres undefined)	36.0*	-0.6	-0.1	0.5	-142.5	-142.2
OC[C@@H]1[C@@H](c2ccc(F)cc2)C(c2ccccc2)=NN1c1ccccc1	-93.0	20.7	-4.4	-2.0	/	/
COC(CNC(=O)c1ccc2nc3ccccc3c(=O)n2c1)OC	27.9*	-4.2	-0.3	0.0	61.6*	68.4*
COc1ccc(C2CC(c3ccncc3)=NN2c2ccc(S(N)(=O)=O)cc2)cc1 (centres undefined)	91.3*	1.6	0.0	1.6	-93.8	8.8*
O=C(Cc1ccc(NC(=O)C2CCCN(C(=O)c3ccccc3)C2)cc1)Nc1ccc(C(=O)N2CCOCC2)cc1 (centres undefined)	0.3	-7.5	-3.0	-0.9	/	/
CCC1CN(C)C2Cc3c([nH]c4ccccc34)C(=O)CC1C2C(=O)OC (centres undefined)	13.5*	-2.7	-0.5	0.5	6.7	8.1*
O=C(CSc1nnc(-c2ccccc2)n1Cc1ccccc1)NC1CC1	-0.5	-8.0	0.6	0.2	/	/
Cc1cc(=O)[nH]c(SCc2nc3ncccn3c2Br)n1	29.4*	-5.1	-2.9	2.2	11.7	15.1*
CC(C)(C)NC(=O)CN(CCN1CCOCC1)C(=O)CNS(=O)(=O)c1ccc(Cl)cc1	1.4	-3.8	0.6	-1.4	/	/
CCN(CC)C(=O)[C@H]1C[C@H](CC(=O)NCCCN(C)C)C(=O)N2CCc3c([nH]c4cc(-c5ccco5)ccc34)[C@]12C	90.3*	-5.8	5.0	-0.2	72.7*	83.8*
CC(OC(=O)Cc1ccccc1F)C(=O)Nc1ccc(Cl)cn1 (centres undefined)	-0.1	1.2	-1.4	-2.7	/	/
CCCCn1nc(C(=O)Oc2ccc3c(C)cc(=O)oc3c2)c2ccccc2c1=O	45.4*	-1.9	-2.4	-0.9	64.0*	69.0*
OC1c2c(F)cccc2N=C2CCCCN21 (centres undefined)	14.0*	-4.8	-2.9	-0.2	11.4	8.3*
O=C(CSc1nnc2ccccn12)NCc1ccco1	0.3	-1.8	-1.1	-0.2	/	/
SMILES	proKLK7 act	FAS TE block	SMARCA2 act	GAA850 FXN act	proKLK7 act conf	EDANS interfere
COc1ccc(CN(C)C(=O)c2cc(-c3ccc(OC)c(OC)c3)nc3ccccc23)c(OC)c1	0.4	11.0	-2.1	0.3	/	/
CCCCC1OC2(C)OC(=N)C1(C#N)C(C#N)(C#N)C2c1ccccc1 (centres undefined)	14.0*	2.9	-0.8	-0.1	46.9*	49.9*
CN1C=CC(=CC=C2C=CC(=O)C=C2)C=C1	50.3*	-5.0	-1.2	0.4	11.7	14.2*
O=C(O)c1cccc(N2C(=O)C3CC=CCC3C2=O)c1 (centres undefined)	0.3	-6.8	-2.7	-1.8	/	/
CC(C)n1nnnc1C1c2ccccc2C(=O)N1CCc1c[nH]c2ccccc12 (centres undefined)	0.0	-8.2	3.1	/	/	/
Cn1nnnc1SCc1nc2ccccc2s1	-0.1	-5.8	2.8	3.7	/	/
CCc1noc(C)c1C(=O)N(CC)CC(=O)NCc1ccc(F)cc1	0.0	-6.9	-1.3	-1.7	/	/
CCCc1cc(=O)oc2c3c(cc(OCC(=O)N[C@@H](CSC)C(=O)O)c12)OC(C)(C)CC3	31.8*	-0.4	-0.2	-1.0	35.3*	30.6*
COc1ccc(OC)c(C2C(C#N)=C(N)Oc3c2c(C)nn3-c2cccc(Cl)c2)c1 (centres undefined)	18.7*	-1.0	-2.9	-3.9	35.4*	32.6*
COc1ccc(C(=O)n2cc(C(=O)c3cc(C)ccc3O)cn2)cc1OC	21.5*	9.7	-0.2	0.0	55.5*	49.2*
COc1cc(C2N(C)C(=O)c3ccccc3N2C)ccc1O (centres undefined)	45.9*	1.3	-3.6	-2.1	43.3*	42.5*
CC1CCCC(C)N1CCCNC(=O)c1cc2c(s1)-c1ccccc1OC2 (centres undefined)	69.3*	-5.1	1.1	2.6	62.5*	62.9*
N#Cc1c(N)n(CCNC(=O)c2ccccc2)c2nc3ccccc3nc12	42.1*	-4.8	-1.7	-1.1	68.5*	59.2*
Cn1c(=O)[nH]c(=O)c2c1nc(CN1CCN(c3cccc(Cl)c3)CC1)n2CCc1ccccc1	-0.1	10.4	-1.6	1.0	/	/
Cc1ccc2oc(-c3ccco3)cc(=O)c2c1	12.4	2.3	2.4	3.1	/	/
Cc1cc(=O)oc2cc(OC(=O)CCN3C(=O)c4ccccc4C3=O)ccc12	57.5*	1.4	1.0	0.0	427.4*	403.5*
COc1ccc(CCNC(=O)COC(=O)c2ccco2)cc1OC	0.2	-5.9	-2.8	0.6	/	/
O=C(NC(=S)NCCCN1CCOCC1)c1ccco1	-0.4	-5.1	-1.0	-0.4	/	/
CCC(c1c[nH]c2ccccc12)c1cn(C)c2ccccc12 (centres undefined)	-0.1	/	-4.6	/	/	/
C/C=C/c1ccc(OCCCCn2cncn2)c(OC)c1	0.2	-11.5	-2.2	1.5	/	/
N#Cc1ccc(CC(=O)c2ccccc2)[nH]c1=O	15.6*	-2.5	-2.1	0.5	99.8*	97.8*
CC1=C(C(=O)Nc2ccccc2)C(c2ccco2)C(C#N)=C(SCC(=O)Nc2cccc(C)c2C)N1 (centres undefined)	0.5	7.8	1.6	-5.1	/	/
O=C(NC(c1ccc(F)cc1)c1ccc2ccccc2n1)C1CCN(CCOc2ccc(F)cc2)CC1 (centres undefined)	0.0	12.2	-4.6	-1.8	/	/
Cc1c(C)c2c(OCC(=O)N[C@@H](Cc3ccccc3)C(=O)O)cc3c(c2oc1=O)CCC(C)(C)O3	55.9*	4.4	0.7	0.2	58.5*	58.0*
